The list is not random: actives were taken first. Their share in the collection is about 1.7%.
ABCB6 inh MLPCN: blocks the human ABCB6 transporter; Q9NP58; AID 602162; fluorescence ratio to DMSO, % at 10 µM; K562-ABCB6 porphyrin accumulation, flow cytometry, 1 h; hits give low values; 360,000 tested, 0.19% active;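 active = fluorescence ratio to DMSO below 75%, the collection mean minus 3 SD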;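 note: signal is porphyrin accumulated inside mitochondria; 100% equals median channel fluorescence of DMSO control wells; lower ratio means ABCB6 inhibition with less porphyrin fluorescence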
TLR4 MyD88 comp: inhibitors of human TLR4-MyD88 binding | O00206+Q99836 | HeLa CL3-4 TLR4/MyD88 BLA complementation, FRET ratio | inhibition, % at 8.4 µM | 200,000 tested, 0.18% active | AID 861; in the data active = inhibition above about 25%;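 note: 0% = vehicle and 100% = reference inhibitor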
Target sequence (O00206 whole entry, looked up): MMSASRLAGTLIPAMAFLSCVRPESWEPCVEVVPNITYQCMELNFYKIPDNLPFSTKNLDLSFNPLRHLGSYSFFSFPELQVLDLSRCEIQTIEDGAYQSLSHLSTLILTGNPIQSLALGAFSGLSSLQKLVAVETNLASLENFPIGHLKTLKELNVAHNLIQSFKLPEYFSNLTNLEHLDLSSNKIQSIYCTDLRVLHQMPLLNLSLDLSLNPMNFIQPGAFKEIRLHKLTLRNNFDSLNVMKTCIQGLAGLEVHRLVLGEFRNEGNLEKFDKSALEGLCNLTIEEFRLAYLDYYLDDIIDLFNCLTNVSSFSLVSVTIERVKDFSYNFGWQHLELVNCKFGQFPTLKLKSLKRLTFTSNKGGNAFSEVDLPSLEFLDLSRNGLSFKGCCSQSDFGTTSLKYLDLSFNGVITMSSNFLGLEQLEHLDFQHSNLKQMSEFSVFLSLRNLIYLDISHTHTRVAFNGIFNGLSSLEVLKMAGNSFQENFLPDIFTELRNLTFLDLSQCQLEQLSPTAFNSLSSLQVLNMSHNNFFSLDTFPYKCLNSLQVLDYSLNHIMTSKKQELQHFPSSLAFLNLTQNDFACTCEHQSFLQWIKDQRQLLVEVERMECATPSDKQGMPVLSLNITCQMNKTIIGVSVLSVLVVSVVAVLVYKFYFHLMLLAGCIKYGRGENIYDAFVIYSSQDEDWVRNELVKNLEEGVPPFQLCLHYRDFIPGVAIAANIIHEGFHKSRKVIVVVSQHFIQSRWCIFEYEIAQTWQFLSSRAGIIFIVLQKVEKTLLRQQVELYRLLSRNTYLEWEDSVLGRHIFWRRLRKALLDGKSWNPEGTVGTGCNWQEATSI
Target sequence (Q99836 whole entry, looked up): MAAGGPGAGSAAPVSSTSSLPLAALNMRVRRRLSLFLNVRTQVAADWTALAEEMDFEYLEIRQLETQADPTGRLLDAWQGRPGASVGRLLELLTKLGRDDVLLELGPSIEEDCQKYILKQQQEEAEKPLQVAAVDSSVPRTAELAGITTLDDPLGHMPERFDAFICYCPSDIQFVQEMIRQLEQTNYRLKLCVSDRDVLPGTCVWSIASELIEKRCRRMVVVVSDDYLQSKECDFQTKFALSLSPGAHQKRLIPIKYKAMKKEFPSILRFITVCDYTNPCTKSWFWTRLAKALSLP
Myeloid diff 2: myeloid differentiation induction | ER-HoxA9 myeloid progenitors, lysozyme-GFP differentiation, flow cytometry | calls only at 10 µM | 360,000 tested, 1% active | AID 624256;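 active = normalized GFP-positive differentiation at or above the plate's own cutoff, the solvent-only control mean plus 3 SD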;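 note: cells exposed to compound for four days before flow analysis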
NOD2 RIPK2 PPI: blocks binding of human NOD2 to RIPK2 | 360,000 tested, 0.38% active | AID 624267 | O43353 | CHO BLA complementation NOD2-RIPK2, CCF4 ratio | inhibition, % at 4.98 µM; in the data active = inhibition above about 21%;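 note: 0% = vehicle only and 100% = reference blocker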
TLR9-MyD88 block: TLR9-MyD88 interaction inhibition. CHO BLA complementation TLR9-MyD88, CCF4 FRET ratio. inhibition, % at 4.98 µM. 340,000 tested, 0.21% active. AID 504734;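 active = inhibition above the mean over all tested compounds plus 3 SD, cut at about 21% in these data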;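 note: 0% = DMSO only wells and 100% = clavulanate BLA inhibitor control wells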
Myeloid diff CP1: promotes myeloid progenitor differentiation. shares compounds with Myeloid diff 2. ER-HoxA9 myeloid progenitors, GFP/Mac1 double-positive flow. calls only. 2,300 tested, 2% active;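 active = share of green or green-and-red cells above 9 and 9% in run 1 or 4 and 3% in run 2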
GFP autofluor: flagged as fluorescent in myeloid differentiation counter-screen | shares compounds with Myeloid diff 2 | ER-HoxA9 myeloid progenitors, no estrogen, GFP autofluorescence flow cytometry; vehicle wells 0%, positive control 100% | fluorescence response, % (concentration not given with the values) | 2,300 tested, 7.4% active | AID 651707;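 active = over 5% cells positive for green fluorescent reporter, or over 2% positive for both it and APC stain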;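 note: range taken on the double positive population between DMSO and positive control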
* = called active by the depositor.

O=C(CCNC(=O)c1ccc(Br)cc1)Nc1ccccc1N1CCOCC1 was read as ABCB6 inh MLPCN 101.0, Myeloid diff 2 inactive, NOD2 RIPK2 PPI 1.6, TLR9-MyD88 block -4.0, Myeloid diff CP1 inactive and GFP autofluor 0.0.
`Cc1c(OCC(=O)NCc2ccccn2)ccc2c(-c3ccccc3)cc(=O)oc12` gave ABCB6 inh MLPCN 99.0, Myeloid diff 2 active, NOD2 RIPK2 PPI -13.1, TLR9-MyD88 block -21.9, Myeloid diff CP1 inactive and GFP autofluor 0.0.
For N#C/C(C(N)=O)=C1/SC(Cc2ccc(F)cc2)C(=O)N1c1ccccc1 (centres undefined) the results were ABCB6 inh MLPCN 96.0, Myeloid diff 2 inactive, NOD2 RIPK2 PPI 1.8, TLR9-MyD88 block -4.4, Myeloid diff CP1 inactive and GFP autofluor 4.0.
O=C(O)CCCCCN1C(=O)/C(=C\c2ccncc2)SC1=S was read as ABCB6 inh MLPCN 99.0, TLR4 MyD88 comp -15.1, Myeloid diff 2 active, NOD2 RIPK2 PPI -6.4, TLR9-MyD88 block -7.5, Myeloid diff CP1 inactive and GFP autofluor 0.0.
`CC(=O)N1CCN(c2ccc(NCc3ccc(F)cc3)cc2)CC1` gave ABCB6 inh MLPCN 103.0, TLR4 MyD88 comp 5.5, Myeloid diff 2 inactive, NOD2 RIPK2 PPI -7.9 and TLR9-MyD88 block -2.5.
Screening CC1(C)OC(=O)N(CC(=O)Nc2ccccc2)C1(C)O (centres undefined) returned ABCB6 inh MLPCN 96.0, TLR4 MyD88 comp 2.0, Myeloid diff 2 inactive, NOD2 RIPK2 PPI -6.9 and TLR9-MyD88 block 5.1.
COc1ccc(S(=O)(=O)N2C3CCC2CC(NC(=O)NC2CCCCC2)C3)cc1 (centres undefined) was read as ABCB6 inh MLPCN 106.0, TLR4 MyD88 comp -1.8, Myeloid diff 2 inactive, NOD2 RIPK2 PPI 3.8 and TLR9-MyD88 block -2.1.
`COCCCNC(=O)C[C@@H]1C[C@@]2(C(=O)OC)CCCCC=C2N(CCC2=CCCCC2)C1=O` gave ABCB6 inh MLPCN 100.0, Myeloid diff 2 inactive and NOD2 RIPK2 PPI -6.7.
Screening CCCN=C1N(CC)C[C@@H]2[C@@H]3C(=O)N(C)C(=O)[C@@H]3[C@](C)(C(=O)OC)N12 returned ABCB6 inh MLPCN 102.0, Myeloid diff 2 inactive, NOD2 RIPK2 PPI -9.0 and TLR9-MyD88 block -4.6.
CCCCN1C(=O)C(CC(=O)NCCc2ccccn2)CC(C(=O)N(C)C)=C1C (centres undefined) was read as ABCB6 inh MLPCN 108.0, Myeloid diff 2 inactive, NOD2 RIPK2 PPI -8.0, TLR9-MyD88 block -6.1, Myeloid diff CP1 inactive and GFP autofluor 18.2*.
`CCOc1ccc(Br)cc1C1=CC(=O)C[C@H](c2ccc(OC)cc2)C1` gave ABCB6 inh MLPCN 105.0, Myeloid diff 2 inconclusive, NOD2 RIPK2 PPI -12.1 and TLR9-MyD88 block 0.6.
N#C/C(=C\C=C\c1ccccc1)C(=O)Nc1ccccc1 was read as ABCB6 inh MLPCN 97.0, TLR4 MyD88 comp -2.2, Myeloid diff 2 inactive, NOD2 RIPK2 PPI 4.7 and TLR9-MyD88 block 10.4.
Screening Cc1nc(C(=O)Nc2cccc(Cl)c2)nn1-c1cc(OC(C)C)c(Cl)cc1Cl returned ABCB6 inh MLPCN 103.0, TLR4 MyD88 comp -1.8, Myeloid diff 2 active, NOD2 RIPK2 PPI 2.1, TLR9-MyD88 block -0.7, Myeloid diff CP1 inactive and GFP autofluor 0.0.
CCOC(=O)c1c(C)c(C(=O)Nc2cc(OC)ccc2OC)c(C)n1CC was read as ABCB6 inh MLPCN 105.0, TLR4 MyD88 comp 4.7, Myeloid diff 2 active, NOD2 RIPK2 PPI 0.5, TLR9-MyD88 block -3.3, Myeloid diff CP1 inactive and GFP autofluor 1.3.
`CC(C)(C)c1ccccc1NC(=O)c1cc(-c2ccncc2)nc2ccccc12` gave ABCB6 inh MLPCN 105.0, Myeloid diff 2 inactive, NOD2 RIPK2 PPI -10.9, TLR9-MyD88 block -3.6, Myeloid diff CP1 inactive and GFP autofluor 0.0.
Cc1cc(N2CCCCC2)nc(N)n1 was read as ABCB6 inh MLPCN 105.0, TLR4 MyD88 comp -14.5, Myeloid diff 2 active, NOD2 RIPK2 PPI 3.5, TLR9-MyD88 block 0.2, Myeloid diff CP1 inactive and GFP autofluor 0.0.
For COCC(=O)N(C)C[C@H]1Oc2ncc(Br)cc2C(=O)N([C@@H](C)CO)C[C@H]1C the results were ABCB6 inh MLPCN 101.0, Myeloid diff 2 inactive, NOD2 RIPK2 PPI -3.5 and TLR9-MyD88 block 1.6.

High-throughput results deposited in PubChem BioAssay by several laboratories.
